Test results: PubChem BioAssay
Values without a mark were called inactive. For some assays here: Measured potencies and affinities stand elsewhere. Calls of active or inactive are those of the source. Unless noted, how the calls were made is not given here.

Legend:
[1] = antimalarial activity against Dd2 strain (AID 2302;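 active means growth inhibition above 50% at the single 2 µM test dose, taken to imply half-maximal potency below 2 µM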;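 further: 0% = DMSO untreated growth and 100% = chloroquine plus artemisinin killed control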); settings: P. falciparum Dd2 in RBCs, LDH growth readout, 72 h; at 2 µM; stronger effect = higher value
[2] = human hepatoma cell viability loss – ATP luminescence, cytotoxicity control for P. falciparum antimalarial project, primary screen (AID 2303;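 active means inhibition above 50%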;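 further: 0% = DMSO wells and 100% = digitonin-killed cells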); settings: HepG2 viability, 24-48 h, at 10 µM, stronger effect = higher value
[3] = molecular target: L-lactate dehydrogenase (Plasmodium falciparum (isolate CDC / Honduras)) (UniProt Q27743); assay: PfLDH activity inhibition – cell lysate, 3D7 strain, counter-screen for P. falciparum growth inhibition project (AID 2304);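 further: 0% = vehicle and 100% = reference inhibitor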; settings: P. falciparum 3D7 crude extract, LDH APAD/NBT absorbance; at 2 µM; stronger effect = higher value
[4] = inhibition of 3D7 malaria parasite growth – strain 3D7 (AID 2306);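 further: 0% = DMSO wells and 100% = chloroquine plus artemisinin control wells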; settings: P. falciparum 3D7 erythrocytic growth, LDH absorbance, 72 h; at 2 µM; stronger effect = higher value
[5] = molecular target: Calcium-dependent protein kinase 1 (Plasmodium falciparum (isolate 3D7)) (UniProt P62344); assay: PfCDPK1 kinase inhibitors, biochemical, TCAMS library (AID 1159585; cut-off not given, nearly all actives have IC50 up to about 0.98 µM;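 further: inhibitors leave more ATP so luminescence rises with inhibition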); settings: recombinant PfCDPK1, Kinase-Glo ATP depletion luminescence
[6] = molecular target: Plasmodium falciparum protein kinase 6 (PK6, PF3D7_1337100) (UniProt Q8IDW1); assay: PfPK6 kinase inhibitors, biochemical, TCAMS library (AID 1159586); settings: recombinant PfPK6, Kinase-Glo ATP depletion luminescence
[7] = molecular target: Protein kinase 7 (PK7), Plasmodium falciparum 3D7 (PF3D7_0213400) (UniProt Q7YTF7); assay: inhibition of Plasmodium PK7 catalytic activity – biochemical, TCAMS antimalarial set, Kinase-Glo luminescence (AID 1159587); settings: recombinant PfPK7, Kinase-Glo ATP depletion luminescence
[8] = molecular target: Calcium-dependent protein kinase 4 (Plasmodium falciparum (isolate 3D7)) (UniProt Q8IBS5); assay: PfCDPK4 kinase inhibitors, biochemical, TCAMS library (AID 1159588; cut-off not given, nearly all actives have IC50 up to about 0.91 µM); settings: recombinant PfCDPK4, Kinase-Glo ATP depletion luminescence
Sequence of Calcium-dependent protein kinase 4 (Plasmodium falciparum (isolate 3D7)) (Q8IBS5 whole entry, looked up): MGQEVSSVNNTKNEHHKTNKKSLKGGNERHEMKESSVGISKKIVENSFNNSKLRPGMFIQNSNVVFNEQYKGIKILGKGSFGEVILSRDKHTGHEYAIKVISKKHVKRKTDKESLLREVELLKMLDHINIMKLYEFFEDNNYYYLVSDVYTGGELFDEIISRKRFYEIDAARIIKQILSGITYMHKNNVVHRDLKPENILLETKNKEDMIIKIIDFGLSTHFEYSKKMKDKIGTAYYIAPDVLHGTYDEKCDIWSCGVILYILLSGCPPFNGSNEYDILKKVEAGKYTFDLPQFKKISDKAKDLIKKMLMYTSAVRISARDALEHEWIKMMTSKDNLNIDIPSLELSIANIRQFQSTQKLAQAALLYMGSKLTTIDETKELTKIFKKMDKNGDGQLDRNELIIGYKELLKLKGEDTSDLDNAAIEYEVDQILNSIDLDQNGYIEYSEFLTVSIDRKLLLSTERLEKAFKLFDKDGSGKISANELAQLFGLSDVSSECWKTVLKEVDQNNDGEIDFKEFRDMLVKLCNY

Sequence of Protein kinase 7 (PK7), Plasmodium falciparum 3D7 (PF3D7_0213400) (Q7YTF7 1-343): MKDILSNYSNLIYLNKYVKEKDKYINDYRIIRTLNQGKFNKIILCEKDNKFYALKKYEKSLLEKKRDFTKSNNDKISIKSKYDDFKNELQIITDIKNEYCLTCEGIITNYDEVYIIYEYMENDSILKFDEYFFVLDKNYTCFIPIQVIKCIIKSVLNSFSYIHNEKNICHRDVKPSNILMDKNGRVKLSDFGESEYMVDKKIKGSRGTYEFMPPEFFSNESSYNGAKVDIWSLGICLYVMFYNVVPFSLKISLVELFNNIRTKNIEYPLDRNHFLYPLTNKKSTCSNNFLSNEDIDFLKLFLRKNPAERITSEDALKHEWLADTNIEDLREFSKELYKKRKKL
Sequence of Plasmodium falciparum protein kinase 6 (PK6, PF3D7_1337100) (Q8IDW1 1-305): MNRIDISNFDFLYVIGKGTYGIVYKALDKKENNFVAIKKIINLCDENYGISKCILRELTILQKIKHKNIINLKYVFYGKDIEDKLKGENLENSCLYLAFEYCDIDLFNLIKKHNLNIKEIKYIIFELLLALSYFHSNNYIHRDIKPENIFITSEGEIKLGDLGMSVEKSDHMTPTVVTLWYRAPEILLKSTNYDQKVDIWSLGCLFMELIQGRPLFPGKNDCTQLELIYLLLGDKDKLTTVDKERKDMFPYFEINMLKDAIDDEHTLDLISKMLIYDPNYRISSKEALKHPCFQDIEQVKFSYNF
Sequence of Calcium-dependent protein kinase 1 (Plasmodium falciparum (isolate 3D7)) (P62344 whole entry, looked up): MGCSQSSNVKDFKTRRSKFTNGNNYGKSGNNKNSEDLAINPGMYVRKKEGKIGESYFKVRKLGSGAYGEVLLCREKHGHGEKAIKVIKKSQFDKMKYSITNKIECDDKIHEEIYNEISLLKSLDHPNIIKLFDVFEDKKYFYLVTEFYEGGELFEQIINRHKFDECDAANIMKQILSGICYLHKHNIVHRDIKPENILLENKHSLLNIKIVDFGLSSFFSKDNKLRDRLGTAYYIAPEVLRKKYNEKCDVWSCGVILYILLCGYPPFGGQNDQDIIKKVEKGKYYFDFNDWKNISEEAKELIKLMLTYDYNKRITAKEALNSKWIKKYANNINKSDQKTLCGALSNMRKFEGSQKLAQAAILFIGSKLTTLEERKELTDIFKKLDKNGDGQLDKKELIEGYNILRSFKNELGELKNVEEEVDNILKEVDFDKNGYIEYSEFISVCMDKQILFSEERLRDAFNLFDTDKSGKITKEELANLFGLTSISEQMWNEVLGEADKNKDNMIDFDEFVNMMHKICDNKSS
Sequence of L-lactate dehydrogenase (Plasmodium falciparum (isolate CDC / Honduras)) (Q27743 whole entry, looked up): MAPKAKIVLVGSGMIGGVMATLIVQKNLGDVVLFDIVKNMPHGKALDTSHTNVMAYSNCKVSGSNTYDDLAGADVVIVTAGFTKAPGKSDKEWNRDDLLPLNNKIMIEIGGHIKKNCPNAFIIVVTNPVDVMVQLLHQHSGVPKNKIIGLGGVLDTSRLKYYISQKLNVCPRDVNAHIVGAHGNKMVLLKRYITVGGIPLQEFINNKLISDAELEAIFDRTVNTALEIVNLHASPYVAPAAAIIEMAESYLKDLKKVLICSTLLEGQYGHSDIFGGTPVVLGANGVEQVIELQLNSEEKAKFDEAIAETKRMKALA

Compound | growth inhibition [1] | inhibition [2] | inhibition [3] [%] | growth inhibition [4] | outcome [5] | outcome [6] | outcome [7] | outcome [8]
Cc1ccc(Oc2ccc(NC(=O)CNc3ccccc3N3CCCC3=O)cc2)cc1 | 97% (active) | 14% | -5 | 98% (active) | inactive | inactive | inactive | inactive
O=C(O)C1Cc2c([nH]c3ccccc23)C(c2ccc(Cl)cc2Cl)N1 (stereo not given) | 100% (active) | 7% | 0 | 91% (active) | inactive | inactive | inactive | inactive
O=[N+]([O-])c1ccccc1C=NNc1ccnc2ccc(C(F)(F)F)cc12 | 36% | 6% | -3 | 100% (active) | inactive | inactive | inactive | inactive
CNC(=O)CSc1nnc(-c2ccc(C)cc2)c(-c2ccc(C)cc2)n1 | 49% | 2% | -3 | 94% (active) | inactive | inactive | inactive | inactive
Cc1nnc2c(NC(=O)NC(C)C)cc3cc(-c4ccc(CN5CCCCC5)cc4)ccc3n12 | 8% | 70% (active) | 1 | 87% (active) | inactive | inactive | inactive | inactive
CCOc1cc(C(=O)Nc2cccnc2)ccc1-c1nc2cc(Cl)c(Cl)cc2[nH]1 | 70% (active) | 9% | 0 | 100% (active) | inactive | inactive | inactive | inactive
Cc1cnc(NCC2CCCCC2)nc1N[C@@H](CO)C(=O)Nc1ccccc1 | 56% (active) | -1% | -3 | 83% (active) | inactive | inactive | inactive | inactive
Cc1cc(Cl)c(Cl)cc1NC(=O)Nc1cccc(C(F)(F)F)c1 | 99% (active) | 1% | -1 | 93% (active) | inactive | inactive | inactive | inactive
CCN(CC)c1ccc(C(c2ccc(N(CC)CC)cc2)c2ccc([N+](=O)[O-])cc2)cc1 | 63% (active) | 20% | 0 | 82% (active) | inactive | inactive | inactive | inactive
CCc1cn(CCCOC)c2ccc(C(=O)N[C@@H](Cc3ccccc3)[C@H](O)CNCc3cccc(C(F)(F)F)c3)cc12 | 78% (active) | 8% | -4 | 93% (active) | inactive | inactive | inactive | inactive
CCN1CCN(CCCNc2c3ccc(Cl)cc3nc3ccc(O)cc23)CC1 | 1% | 32% | -3 | 103% (active) | inactive | inactive | inactive | inactive
O=C(Nc1cc(F)cc(F)c1)NC1CCN(CCCCCNC(=O)[C@@H]2C[C@H]2c2ccc(Cl)c(Cl)c2)CC1 | 6% | 49% | 6 | 102% (active) | inactive | inactive | inactive | inactive
Cc1ccc(CN2CCC(C(=O)Nc3ccc(-c4cc5ccccc5[nH]4)cc3)CC2)o1 | 40% | 19% | 3 | 92% (active) | inactive | inactive | inactive | inactive
O=C(C=Cc1ccc(Cl)c(Cl)c1)NCCCCCN1CCC(CCCNC(=O)[C@@H]2C[C@H]2c2ccccc2)CC1 | 12% | 45% | -1 | 95% (active) | inactive | inactive | inactive | inactive
CC(=O)c1c(CC(=O)O)c2ccccc2n1O | -1% | 16% | -3 | 98% (active) | inactive | inactive | inactive | inactive
Cc1cc2nc(-c3ccc(/C=C/C(=O)NC4CCCCC4)cc3)[nH]c2cc1C | 10% | 9% | 2 | 93% (active) | inactive | inactive | inactive | inactive
Cc1ccc2c(c1)c(-c1ccccc1)c(-c1ccccc1)n2CC(O)CN1CCN(CC=Cc2ccccc2)CC1 (stereo not given) | 98% (active) | 0% | 6 | 98% (active) | inactive | inactive | inactive | inactive
Cc1ccc(O)cc1Nc1c(C(N)=O)cnc2ccc(-c3cncs3)cc12 | 99% (active) | 21% | 3 | 100% (active) | inactive | inactive | inactive | inactive
Cc1ccc(C(=O)Nc2ccc(Cl)c(N3CCN(CCc4ccccc4)CC3)c2)cc1 | 14% | 17% | -7 | 90% (active) | inactive | inactive | inactive | inactive
NC(=O)c1ccccc1OCC(=O)Nc1cccc(-c2ccc(-c3nc4ccccc4[nH]3)cc2)c1 | 46% | 66% (active) | 4 | 95% (active) | inactive | inactive | inactive | inactive

Compound | growth inhibition [1] | inhibition [2] | inhibition [3] [%] | growth inhibition [4] | outcome [5] | outcome [6] | outcome [7] | outcome [8]
CC(C)(CNCc1cccc(Oc2cccc(C(F)(F)F)c2)c1)c1nc(-c2ccc(Cl)c(O)c2)c(-c2ccnc(N)n2)[nH]1 | 98% (active) | 23% | 2 | 99% (active) | inactive | inactive | inactive | inactive
COc1ccccc1Cn1ccnc1SCC(=O)Nc1cccc(C(F)(F)F)c1 | 73% (active) | -6% | -2 | 86% (active) | inactive | inactive | inactive | inactive
CC(C)c1ccc(NC(=O)N[C@H]2CCN(CCCCCNC(=O)/C=C/c3ccc(Cl)c(Cl)c3)C2)cc1 | 14% | 56% (active) | 7 | 100% (active) | inactive | inactive | inactive | inactive
CC(C)COc1ccc(Cl)cc1Cc1nc(-c2nc3ccc(CN4CCCC4)cc3[nH]2)co1 | 66% (active) | 50% (active) | -1 | 101% (active) | inactive | inactive | inactive | inactive
CCNc1cc(C(=O)N[C@@H](Cc2ccccc2)[C@H](O)CNCC(C)C)cc(N2CCCC2=O)c1 | 97% (active) | 16% | 3 | 98% (active) | inactive | inactive | inactive | inactive
c1ccc(-c2nc(NC3CCCCC3)cc(C3CC3)n2)nc1 | 76% (active) | 35% | 2 | 97% (active) | inactive | inactive | inactive | inactive
COc1ccc(NC(=O)CCNc2ccnc(NCCc3ccc(F)cc3)n2)cc1 | 5% | 4% | -3 | 94% (active) | inactive | inactive | inactive | inactive
C#CCCC(=O)Nc1cccc(-c2cccc(-c3nc4ccc(C(F)(F)F)cc4[nH]3)c2)c1 | 45% | 14% | -4 | 90% (active) | inactive | inactive | inactive | inactive
CCOC(=O)NC1=NC(C)(C)N(OCCCOc2ccc(C)cc2C)C(NC(=O)OCC)=N1 | 98% (active) | 63% (active) | 7 | 95% (active) | inactive | inactive | inactive | inactive
Nc1nccc2ccc(-c3ccc(OCc4ccccc4)cc3)cc12 | 67% (active) | 40% | -8 | 101% (active) | inactive | inactive | inactive | inactive
Cc1cccc2[nH]c(-c3ccc(-c4ccc(CN5CCCC5CN)cc4)cc3)nc12 (stereo not given) | 65% (active) | 28% | 1 | 99% (active) | inactive | inactive | inactive | inactive
Cc1sc(CNCCCNc2cc(=O)c3ccccc3[nH]2)c(I)c1C | 48% | -10% | -4 | 94% (active) | inactive | inactive | inactive | inactive
C[C@H](Cc1ccc(OCCCCCOc2ccc(C[C@@H](C)NC[C@H](O)c3cccc(Cl)c3)cc2)cc1)NC[C@H](O)c1cccc(Cl)c1 | 101% (active) | 99% (active) | -1 | 99% (active) | inactive | inactive | inactive | inactive
Cc1cccc2[nH]c(-c3cccc(-c4cccc(NC(=O)c5csnn5)c4)c3)nc12 | 49% | 10% | 1 | 98% (active) | inactive | inactive | inactive | inactive
O=C(/C=C/c1ccc(Cl)c(Cl)c1)NCCCCCN1CCC(NC(=O)c2ccc3ccccc3c2)CC1 | 20% | 8% | -2 | 87% (active) | inactive | inactive | inactive | inactive
CCc1ccc(CN2CCC(CNC(=O)c3cc(-c4ccccc4F)cs3)C2)cc1 (stereo not given) | 3% | 29% | -2 | 100% (active) | inactive | inactive | inactive | inactive
COc1cc(Nc2ccnc3ccc(C(F)(F)F)cc23)ccc1OCCCc1ccccc1 | 51% (active) | 11% | -10 | 99% (active) | inactive | inactive | inactive | inactive
CN(CCCN(C)c1cc(NC(=O)c2cccc(F)c2)ccn1)Cc1cccc(O)c1 | 4% | -3% | -1 | 92% (active) | inactive | inactive | inactive | inactive
O=C1CCCN1CCCNCc1cccc(-c2cccc(-c3nc4ccc(C(F)(F)F)cc4[nH]3)c2)c1 | 90% (active) | 28% | -3 | 101% (active) | inactive | inactive | inactive | inactive
COc1ccc(-c2cccc(NC(=O)c3cccc(C#N)c3)c2)cc1CN1CCCC1 | 32% | 28% | -4 | 98% (active) | inactive | inactive | inactive | inactive
